# Measured values from ChEMBL document CHEMBL3988442, “University of Dundee, Small-Polar-MMV Screening Library” (2021).
# About 1,000 (1.4%) of roughly 69,000 compounds showed an effect of 50% or more. Only a selection was taken, and strong results are over-represented in it overall.
# Tested on: Leishmania donovani
# Assay: Leishmania intramacrophage assay
# Type: functional, organism-based
# Design: scale not given: in the data most compounds retested in dose-response had high values
smiles,measurement,setting,value
Cc1cc(CNS(=O)(=O)CCCC#N)ccc1N(C)C,Percent Effect,"30.3 µM, […]",31.94%
CCOc1ncnc2c1CCN(Cc1csc(C)n1)CC2.O=C(O)C(F)(F)F,Percent Effect,"30.3 µM, […]",25.55%
CCOc1cc2c(cc1CNC(Cc1cccs1)c1nccs1)OCO2.Cl (stereo not drawn),Percent Effect,"30.3 µM, […]",32.16%
Cc1nccc(-c2ccccc2)c1C(=O)N1CCC2(CCCO2)CC1,Percent Effect,"30.3 µM, […]",-0.7591%
Cc1[nH]c(-c2ccccc2)nc1C(=O)N1CCC(O)(CO)CC1,Percent Effect,"30.3 µM, […]",20.13%
Cc1[nH]c(-c2ccccc2)nc1C(=O)N1CCC2(CCCO2)CC1,Percent Effect,"30.3 µM, […]",62.09%
CS(=O)(=O)Cc1cccc(C(=O)N2CCCC(n3cccn3)C2)c1 (stereo not drawn),Percent Effect,"30 µM, 30.03 µM",-5.751%
CCc1ccc(C(=O)N2CCC(c3nncn3CC)CC2)o1,Percent Effect,"30.3 µM, […]",-10.9%
COc1cc(CNC(=O)c2csc(Br)c2)ccn1,Percent Effect,"30.3 µM, […]",18.58%
Cc1ccc(-c2cc(CN(CC(N)=O)CC(C)C)on2)cc1,Percent Effect,"30.3 µM, […]",57.13%
Cc1cc(CN(CC(N)=O)CC(C)C)no1,Percent Effect,"30.3 µM, […]",34.93%
Cc1cc(CN(CC(N)=O)CC(C)C)on1,Percent Effect,"30.3 µM, […]",34.94%
CN(C)C(=O)CO[C@H]1CN(Cc2ccc3c(c2)OCO3)[C@@H]2COC[C@H]12.O=C(O)C(F)(F)F,Percent Effect,"30.3 µM, […]",10.2%
O=C(O)Cc1cccc(-n2ccnc2-c2ccc(Cl)s2)c1,Percent Effect,"30.3 µM, […]",-13.71%
CC(NC(=O)NCCCO)c1ccc2c(c1)NC(=O)CO2 (stereo not drawn),Percent Effect,30 µM,9.165%
CC(NC(=O)C1CCCC1)c1nncn1C(C)C (stereo not drawn),Percent Effect,"30.3 µM, […]",53.36%
CC(NC(=O)C1CCN(C(C)C)CC1)c1nncn1C1CCCC1 (stereo not drawn),Percent Effect,"30.3 µM, […]",38.57%
CC(NC(=O)C1CCN(C(=O)C2CC2)CC1)c1nncn1C(C)C (stereo not drawn),Percent Effect,"30.3 µM, […]",27.99%
Cc1ccc(CN2CCOC3(CCCN(c4cccc(F)c4)C3)C2)o1.O=C(O)C(F)(F)F.O=C(O)C(F)(F)F (stereo not drawn),Percent Effect,"30.3 µM, […]",23.02%
O=C(NCCCOC1CCCCC1)C1NCCc2[nH]cnc21 (stereo not drawn),Percent Effect,"30.3 µM, […]",6.477%
COC(=O)NCC(=O)N1CCC(c2cc3ccccc3[nH]2)CC1,Percent Effect,"30.3 µM, […]",11.64%
N#CCCCS(=O)(=O)NC1(c2cccc(Cl)c2)CC1,Percent Effect,"30.3 µM, […]",17.77%
CCS(=O)(=O)N1CCc2ccc(NC(=O)Nc3cccc(SC)c3)cc21,Percent Effect,"30 µM, 30.03 µM",59.71%
CCS(=O)(=O)N1CCc2ccc(NC(=O)Nc3ccccc3)cc21,Percent Effect,"30.3 µM, […]",14.09%
CCS(=O)(=O)N1CCc2ccc(NC(=O)Nc3cccc(F)c3)cc21,Percent Effect,"30.3 µM, […]",17.8%
CC(=O)N(Cc1ncc(C(C)C)o1)C1CCN(Cc2cc(C)no2)C1 (stereo not drawn),Percent Effect,30 µM,25.52%
O=C1CN(C(=O)C2CN(c3ccccc3)CCO2)CCN1 (stereo not drawn),Percent Effect,"30.3 µM, […]",40.28%
CN(C)CCn1c(=O)n(C)c(=O)c2ccccc21.Cl,Percent Effect,"30.3 µM, […]",-33.87%
CC(C)n1c(=O)c2ccccc2n(CCN(C)C)c1=O.Cl,Percent Effect,"30.3 µM, […]",50.24%
O=C(NCCCN1CCCCC1)c1n[nH]c(=O)c2ccccc12,Percent Effect,"30.3 µM, […]",20.29%
CC(C)n1c(=O)c2ccccc2n(CCCN(C)C)c1=O.Cl,Percent Effect,"30.3 µM, […]",-9.627%
O=C(NCCN1CCCCCC1)c1n[nH]c(=O)c2ccccc12,Percent Effect,"30.3 µM, […]",-32.33%
CC(C)n1c(=O)c2ccccc2n(CCN2CCCCC2)c1=O,Percent Effect,"30.3 µM, […]",52.87%
CCOCCn1nnc(C2(NC(=O)c3ccccc3)CCCC2)n1,Percent Effect,"30 µM, 30.03 µM",1.124%
CN(Cc1ccoc1)C(=O)C1(Oc2ccc(Cl)cc2)CCNCC1,Percent Effect,"30.3 µM, […]",-16.66%
CN(Cc1ccncn1)C(=O)C1(Oc2ccc(Cl)cc2)CCNCC1,Percent Effect,"30.3 µM, […]",12.34%
Cc1ccc(OC2(C(=O)N(C)Cc3ccoc3)CCNCC2)cc1,Percent Effect,"30.3 µM, […]",83.11%
NC(=O)c1cccc2nc([C@H]3CCN(Cc4ccccn4)C3)[nH]c12,Percent Effect,"30.3 µM, […]",53.25%
Cc1ccc(CN2CC[C@H](c3nc4cccc(C(N)=O)c4[nH]3)C2)cc1,Percent Effect,"30.3 µM, […]",-18.93%
NC(=O)c1cccc2nc([C@H]3CCN(Cc4ccccc4F)C3)[nH]c12,Percent Effect,"30.3 µM, […]",22.02%
c1ccc(C(CC2CN(Cc3c[nH]cn3)CCO2)c2ccccc2)cc1 (stereo not drawn),Percent Effect,"30.3 µM, […]",20.85%
CN(C)S(=O)(=O)N(C)C(c1cccc(F)c1)c1ccccn1 (stereo not drawn),Percent Effect,30 µM,24.26%
Clc1cccnc1N1CCC(C2CCN(Cc3cccnc3)CC2)C1 (stereo not drawn),Percent Effect,"30.3 µM, […]",-17.23%
Clc1ccc(CN2CCC(C3CCN(Cc4cccnc4)CC3)C2)cc1 (stereo not drawn),Percent Effect,"30.3 µM, […]",51.57%
Clc1ccc(N2CCC(C3CCN(Cc4cccnc4)CC3)C2)nc1 (stereo not drawn),Percent Effect,"30.3 µM, […]",-2.762%
Cc1ncsc1CN(Cc1ccccc1)Cc1ccncc1,Percent Effect,"30.3 µM, […]",55.73%
Cc1ncsc1C(=O)N(C)Cc1ccncc1,Percent Effect,"30 µM, 30.03 µM",-5.146%
Cc1ncsc1CN(Cc1ccccc1)Cc1ncc[nH]1,Percent Effect,"30.3 µM, […]",-37.36%
Cc1noc(C2CCN(CC(=O)N3CCNC(=O)C3)CC2)n1,Percent Effect,"30.3 µM, […]",-15.33%
O=C(O)C1(Cc2cccc(Cl)c2)CCCN(c2ncnc3[nH]ccc23)C1 (stereo not drawn),Percent Effect,"30.3 µM, […]",20.11%
CCCSc1nn(CCCN(C)C)c2nc3sc(C)c(CC)c3c(=O)n12,Percent Effect,"30.3 µM, […]",-2.726%
O=C(c1ccoc1)N1Cc2cnn(CC3CC3)c2C(COCC2CC2)C1 (stereo not drawn),Percent Effect,"30.3 µM, […]",-14.05%
CC(C)C(=O)N1CCC(c2c(C(N)=O)sc3ccccc23)C1 (stereo not drawn),Percent Effect,"30.3 µM, […]",2.33%
CCCS(=O)(=O)CCN1CCN(C(C#N)c2ccccc2)CC1 (stereo not drawn),Percent Effect,"30.3 µM, […]",50.86%
CS(=O)(=O)CCCN1CCN(C(C#N)c2ccccc2)CC1 (stereo not drawn),Percent Effect,"30.3 µM, […]",16.78%
CC(C)S(=O)(=O)CCN1CCN(C(C#N)c2ccccc2)CC1 (stereo not drawn),Percent Effect,"30.3 µM, […]",27.38%
CC(C)c1nc(C2CCCN(C(=O)CCc3cscn3)C2)no1 (stereo not drawn),Percent Effect,30 µM,12.46%
Cc1oncc1C(=O)NCC1(O)CCc2ccccc2C1 (stereo not drawn),Percent Effect,"30.3 µM, […]",25.53%
Cc1nn(C)c(Cl)c1CNCc1cccnc1N1CCCCC1.Cl,Percent Effect,"30.3 µM, […]",-11.04%
Cc1nn(C)c(Cl)c1CNCc1cccnc1N1CCOCC1.Cl,Percent Effect,"30 µM, 30.03 µM",2.073%
Cc1nn(C)c(Cl)c1CNCc1cccnc1N1CCN(C)CC1.Cl,Percent Effect,"30 µM, 30.03 µM",52.88%
Cc1ccc(C)c(S(=O)(=O)CCNC2CCc3ncnn3C2)c1 (stereo not drawn),Percent Effect,30 µM,28.38%
CCc1ncc(CN[C@@H]2CCCN(C(C)=O)[C@H]2c2ccc(C)s2)cn1.Cl,Percent Effect,"30.3 µM, […]",12.48%
CC(C)c1nc(-c2cc(C(=O)NCCN(C)C)c3ccccn23)cs1.O=C(O)C(F)(F)F,Percent Effect,"30.3 µM, […]",74.71%
CC(C)c1nc(-c2cc(C(=O)O)c3ccccn23)cs1,Percent Effect,"30.3 µM, […]",-0.8279%
CC(C)c1nc(-c2cc(C(=O)NCCCO)c3ccccn23)cs1,Percent Effect,"30.3 µM, […]",30%
Cc1nc(-c2cc(C(=O)NCCN3CCOCC3)c3ccccn23)cs1.O=C(O)C(F)(F)F,Percent Effect,"30.3 µM, […]",-52.36%
CC(C)c1nc(-c2cc(C(=O)N3CCN(C)CC3)c3ccccn23)cs1.O=C(O)C(F)(F)F,Percent Effect,"30.3 µM, […]",16.88%
